Mtb FBA inh: Mtb fructose-bisphosphate aldolase inhibition; purified M. tuberculosis FBA, fluorescence read-out; P9WQA3; inhibition, % at 1 µM; 360,000 compounds, 2.3% hits; in the data active = inhibition above about 27%;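 note: 0% = vehicle and 100% = reference inhibitor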
GDH-TPI inh: counter-screen for M. tuberculosis FBA inhibitors: GDH-TPI coupled enzymes; GDH-TPI coupled enzyme counterscreen, NADH absorbance; inhibition, % at 4.8 µM; 360,000 compounds, 1.2% hits; AID 588335; in the data active = inhibition above about 30%;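 note: 0% = DMSO wells and 100% = wells lacking the enzyme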
Rv3671c inh: inhibits the M. tuberculosis serine protease Rv3671c | inhibition, % at 5.96 µM | 320,000 compounds, 0.048% hits | AID 2606; in the data active = inhibition above about 38%;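 note: extracellular domain of Rv3671c used as enzyme; 0% = enzyme with DMSO and 100% = no enzyme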
Target sequence (P9WHR9 whole entry, looked up, the tested form may be a part): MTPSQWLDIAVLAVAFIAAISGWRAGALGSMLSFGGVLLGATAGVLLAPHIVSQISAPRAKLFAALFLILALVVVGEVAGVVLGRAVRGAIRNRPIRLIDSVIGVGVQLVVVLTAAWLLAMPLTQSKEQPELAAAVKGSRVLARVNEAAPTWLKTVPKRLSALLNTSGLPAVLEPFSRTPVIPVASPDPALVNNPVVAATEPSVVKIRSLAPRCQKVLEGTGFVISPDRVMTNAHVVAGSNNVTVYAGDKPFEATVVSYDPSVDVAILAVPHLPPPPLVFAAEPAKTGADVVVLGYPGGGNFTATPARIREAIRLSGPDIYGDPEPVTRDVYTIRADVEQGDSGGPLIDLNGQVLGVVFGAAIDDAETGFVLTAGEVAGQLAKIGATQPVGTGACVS
UGM FP inh: blocks M. tuberculosis UGM enzyme. P9WIQ1. purified UGM, fluorescence polarization probe displacement. inhibition, % at 10 µM. 320,000 compounds, 0.06% hits; in the data active = inhibition above about 10%, passing the limit was not always enough
RecA splice inh: blocks M. tuberculosis RecA intein splicing. P9WHJ3. cell-free RecA intein splicing, fluorescence. inhibition, % (concentration not given with the values). 290,000 compounds, 0.75% hits; in the data active = inhibition above about 30%;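 note: 0% = vehicle wells and 100% = reference inhibitor control wells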
Vc quorum ag: quorum light induction in luxS cqsA deficient V. cholerae | AID 588436 | 350,000 compounds, 0.16% hits | V. cholerae BH1578 lux reporter, luminescence, 6 h | activation, % at 18.7 µM; in the data active = activation mostly above about 9.7%, no sharp cut-off
The depositor's hits bear a star. In the library only some 4.1% were active in any assay of this set; here they are far more common.

`O=C(O)c1ccc(/C=C2\SC(=S)N(Nc3ccccc3)C2=O)cc1` gave Mtb FBA inh -1, GDH-TPI inh 34*, Rv3671c inh -4, UGM FP inh 4, RecA splice inh -4 and Vc quorum ag 0.
For CCCCNC(=O)C1(C)CCN1C(=O)c1ccncc1 (centres undefined) the results were Mtb FBA inh 4, GDH-TPI inh -3 and Vc quorum ag 1.
For COc1ccc(/C=C2\Oc3cc(OCC(=O)N4CCC[C@H]4C(=O)O)ccc3C2=O)c(OC)c1OC the results were Mtb FBA inh -2, GDH-TPI inh 38*, Rv3671c inh -2, UGM FP inh 0, RecA splice inh 4 and Vc quorum ag 0.
Screening CCN1C(=O)c2cccc3c(N)ccc(c23)C1=O returned Mtb FBA inh -6, GDH-TPI inh 5, Rv3671c inh 23, UGM FP inh 37*, RecA splice inh -190 and Vc quorum ag -1.
O=S(=O)(O)c1cc2oc(-c3ccccc3)nc2c2ccccc12 was read as Mtb FBA inh active, GDH-TPI inh 19, Rv3671c inh 4, UGM FP inh 0, RecA splice inh -1 and Vc quorum ag 1.
For Cc1nc2ccccn2c1C(=O)N/N=C/c1ccccc1 the results were Mtb FBA inh -2, GDH-TPI inh 15, Rv3671c inh 2, UGM FP inh -2, RecA splice inh -4 and Vc quorum ag 1.
`Cc1cccn2c(=O)c(C=Nc3ccccc3)c(NCc3ccco3)nc12` gave Mtb FBA inh 39*, GDH-TPI inh 22, Rv3671c inh -5, UGM FP inh 1, RecA splice inh -6 and Vc quorum ag inactive.
For CCCc1cc(NCCOCCO)n2c(nc3ccccc32)c1C#N the results were Mtb FBA inh active, GDH-TPI inh 15 and Vc quorum ag -1.
`Cc1occc(=O)c1OCc1ccc(Cl)cc1Cl` gave Mtb FBA inh -1, GDH-TPI inh 4, Rv3671c inh -7, UGM FP inh -1, RecA splice inh -1 and Vc quorum ag inactive.
`Cn1c2ccccc2c2cc(/C=N/NC(=O)c3ccc(O)cc3O)ccc21` gave Mtb FBA inh 11, GDH-TPI inh 24, Rv3671c inh 25, UGM FP inh 0, RecA splice inh -4 and Vc quorum ag -1.
COc1cccc(/C=C2\Oc3cc(OCC(=O)N4CCCCC4)ccc3C2=O)c1OC was read as Mtb FBA inh -1, GDH-TPI inh 39*, Rv3671c inh -16, UGM FP inh 3, RecA splice inh -4 and Vc quorum ag inactive.
Screening O=C(O)CC/C(=C/c1cccc(NC(=O)c2ccccc2Cl)c1)c1nc2ccccc2s1 returned Mtb FBA inh 12 and GDH-TPI inh 37*.
For O=C(CSc1nc2nc(-c3cccs3)cc(C(F)(F)F)c2c(=O)[nH]1)C(F)(F)F the results were Mtb FBA inh active, GDH-TPI inh 14, Rv3671c inh -15, UGM FP inh 1, RecA splice inh -58 and Vc quorum ag inactive.
`CCn1nc2cc(C(=O)NCc3cc(C(F)(F)F)cc(C(F)(F)F)c3)ccc2c1OC` gave Mtb FBA inh 39*, GDH-TPI inh 1, Rv3671c inh 3, UGM FP inh 0, RecA splice inh 1 and Vc quorum ag inactive.
For O=C(c1ccc(N2CCN(C(=O)c3ccccc3)CC2)cc1)c1cccc(F)c1 the results were Mtb FBA inh -2, GDH-TPI inh 38*, Rv3671c inh -3, UGM FP inh -1, RecA splice inh 3 and Vc quorum ag inactive.
`O=C(CSc1cccs1)NCCc1ccccc1` gave Mtb FBA inh 2, GDH-TPI inh 6, Rv3671c inh -5, UGM FP inh 2, RecA splice inh 1 and Vc quorum ag 0.
Screening CCOC(=O)C1CCN(CC(O)COCc2ccccc2)CC1 (centres undefined) returned Mtb FBA inh 2, GDH-TPI inh 0, Rv3671c inh -1, UGM FP inh 1, RecA splice inh 2 and Vc quorum ag inactive.
For Cc1cc(=O)oc2c3c(cc(OCC(=O)NCC(=O)N[C@H](C(=O)O)C(C)C)c12)OC(C)(C)CC3 the results were Mtb FBA inh active, GDH-TPI inh 2, Rv3671c inh -4, UGM FP inh 1, RecA splice inh -1 and Vc quorum ag -1.
